Screens (PubChem BioAssay)
M1 ag parental – counter-screen for M1 agonists: effect in parental CHO-K1 cells; Fluo-8 calcium fluorescence; scaled to maximal ATP response, vehicle zero; activation, % at 3 µM; actives 0.48% (n = 360,000); AID 602248, 2012; in the data active means activation above about 15%;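 further: untransfected CHO-K1 host cells lacking M1 receptor as counterscreen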
CHRM1 antagonist – human M1 muscarinic receptor antagonists, primary screen, CHO-K1 cells, Fluo-8 calcium fluorescence, 1536-well; Muscarinic acetylcholine receptor M1 (Homo sapiens), P11229; actives 1.3% (n = 360,000); CHO-K1 hM1, ACh EC80 antagonist; inhibition, % at 3 µM;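 active means percent inhibition above its own plate's cutoff, namely the mean of that plate's compound wells plus 3 SD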;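 further: peak over basal fluorescence ratio during 140 s after agonist addition; 0% = ACh EC80 plus DMSO and 100% = DMSO alone without agonist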
Target sequence (P11229 whole entry, looked up): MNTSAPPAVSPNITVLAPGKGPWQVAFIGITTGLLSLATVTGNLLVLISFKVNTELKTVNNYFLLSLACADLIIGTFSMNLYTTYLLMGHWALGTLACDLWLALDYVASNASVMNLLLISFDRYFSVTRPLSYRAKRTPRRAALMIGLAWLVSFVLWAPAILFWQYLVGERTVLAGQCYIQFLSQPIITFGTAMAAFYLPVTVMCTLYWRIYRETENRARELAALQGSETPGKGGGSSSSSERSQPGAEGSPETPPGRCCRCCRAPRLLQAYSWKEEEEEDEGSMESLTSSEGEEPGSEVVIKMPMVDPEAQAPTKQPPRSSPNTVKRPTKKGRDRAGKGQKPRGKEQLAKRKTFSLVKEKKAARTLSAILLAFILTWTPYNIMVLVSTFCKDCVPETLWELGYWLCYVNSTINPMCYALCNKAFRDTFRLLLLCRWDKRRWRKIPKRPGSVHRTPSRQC
CHO-K1 Ca antag – nonselective inhibitor or artifact in parental CHO-K1 cells | ATP-induced calcium, Fluo-8 fluorescence | inhibition, % at 3 µM | actives 0.6% (n = 360,000) | AID 602250;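 active means inhibition above a per-plate cutoff, the plate's mean sample inhibition plus 3 SD, cut at about 24% in these data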;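 further: 0% = DMSO plus EC80 ATP and 100% = DMSO alone without ATP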
CHRM1 agonist – human M1 muscarinic receptor agonists, primary screen, Fluo-8 calcium fluorescence, CHO-K1 cells, HTS; Muscarinic acetylcholine receptor M1 (Homo sapiens), P11229; CHO-K1 hM1, agonist mode; 0% DMSO, 100% acetylcholine EC100; activation, % at 3 µM; actives 0.33% (n = 360,000);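 active means activation above the run's mean compound activation plus 3 SD, cut at about 16% in these data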;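 further: peak over basal fluorescence ratio within a 140 s kinetic read after compound addition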
M1 PAM – human M1 muscarinic receptor positive allosteric modulators, primary screen, CHO-K1 cells, Fluo-8 calcium fluorescence, 1536-well; Muscarinic acetylcholine receptor M1 (Homo sapiens), P11229; AID 588819, 2011; CHO-K1 hM1, ACh EC20; 0% = ACh EC20, 100% = maximal ACh; actives 0.088% (n = 360,000); activation, % at 3 µM; in the data active means activation above about 19%, passing the limit was not always enough
CHO-K1 Ca PAM – nonselective calcium activators in parental CHO-K1 cells, primary screen, counter-screen for M1 PAM project, cell-based, Fluo-8 calcium fluorescence, full deck, 1536-well; activation, % at 3 µM; ATP EC20; 0% at ATP EC20, 100% at ATP max; actives 0.02% (n = 360,000); AID 602247, 2012;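 active means activation above the run cutoff, the mean activation of all test compounds plus 3 SD, cut at about 40% in these data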;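 further: peak over basal fluorescence ratio in a 140 s read after ATP addition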
The depositor's hits bear a star; . = no result given. Shown are actives, neighbours in structure and some others; about 2.3% of the full set was active somewhere.

SMILES	M1 ag parental	CHRM1 antagonist	CHO-K1 Ca antag	CHRM1 agonist	M1 PAM	CHO-K1 Ca PAM
COc1cccc(Cl)c1NC(=O)N1CCN(c2cc(C)nc3ccccc23)CC1	0	-8	-27	-9	0	15
Cc1ccc(OCc2nnc(-c3ccc(Cl)cc3)o2)cc1	0	-11	11	0	20	-28
COc1ccccc1C(=O)Nc1ccnn1C1CCN(CCCC2CCCC2)CC1	1	12	-8	-5	-11	0
CCOC(=O)C1CCCN(Cc2nc(N)nc(Nc3ccc(Cl)cc3)n2)C1 (stereo not given)	0	-33	16	37*	3	-2
CCOC(=O)N1CCC(N2CCN(S(=O)(=O)c3ccc(Cl)cc3)CC2)CC1	2	-1	-4	39*	-15	22
Cc1ccc(-c2nn(-c3ccccc3)cc2C(=O)Nc2cccc(S(=O)(=O)NC3=NCCC3)c2)cc1	1	11	34*	-4	0	-13
CNC(=O)N1c2ccccc2CCc2ccccc21	0	-11	-7	-2	3	10
CC(C)Oc1cccc(C(=O)NC(=S)Nc2ccc(N3CCN(C)CC3)cc2)c1	4	99*	-7	-4	-27	19
Cc1ccc(F)cc1NC(=O)c1c(-c2ccccc2)noc1C	0	-16	-11	-10	12	25
CCN(CCO)Cc1csc2ccccc12	0	-7	-4	-1	9	10
CC1(c2ccccc2Cl)NC(=O)N(CC(=O)NCc2ccc3c(c2)OCO3)C1=O (stereo not given)	3	-17	-14	2	29*	3
CCOC(=O)N1CCN(C(=O)CSCc2ccc(C)cc2)CC1	0	18	26*	0	-1	-8
C1CCCCCC(NCCN2CCNCC2)CCCCC1	1	-8	-2	-7	4	15
O=C(CNC(=O)c1ccccc1)OC1CCCCC1	0	-11	-8	-5	11	16
O=C1NC(=O)C(=C2CCOC2=O)N1	0	8	8	-3	-4	-10
O=C(CSc1nnc(CNC(=O)c2cccs2)o1)Nc1ccc(F)cc1F	1	-1	-6	-3	4	-14
CC1=C(C#N)C(C(F)(F)F)(C(F)(F)F)N=C(c2ccco2)N1	16*	14	-1	5	-12	13
CCN1CCN(CC2CC3C=CC2C3)CC1 (stereo not given)	0	3	-1	-5	-5	-3
CCOC(=O)C1CCCN(C2=C(NS(=O)(=O)c3ccc(Br)cc3)C(=O)c3ccccc3C2=O)C1 (stereo not given)	4	30	5	41*	-20	-9
COc1ccc2c(c1)C(=O)N1[C@H]3c4cc(C)ccc4OC[C@@H]3[C@H](c3ccccc3)[C@]1(C)C(=O)N2	0	60*	-7	-8	-32	10
COc1ccccc1N1CCN(/N=C\c2sccc2C)CC1	20*	5	3	-3	4	11
CCc1cc(C(=O)N(CCCOC)c2c(N)n(Cc3ccccc3)c(=O)[nH]c2=O)sc1C	1	-17	1	-2	4	1
CN(C)c1ccc(NS(=O)(=O)c2cc(Cl)ccc2Cl)cc1	1	18	0	-11	-21	8
CCc1nc2ccc(C(=O)Nc3ccc(NC(C)=O)cc3)cn2c1N(CCC(C)C)CCN(C)C	2	-7	-1	0	3	9
Cc1[nH]nc2c1C(=O)CC(C)(C)C2	0	-33	1	4	21*	14
SMILES	M1 ag parental	CHRM1 antagonist	CHO-K1 Ca antag	CHRM1 agonist	M1 PAM	CHO-K1 Ca PAM
CN(Cc1ccccc1)c1nc2c(c(=O)n(C)c(=O)n2C)n1CCCc1ccccc1	3	34*	11	-3	-17	10
COc1ccc(CCC(=O)NCCS(=O)(=O)N2CCN(c3ccc(OC)cc3)CC2)cc1	15*	19	-6	1	-18	4
CCOC(=O)N1CCN(C(=O)Cc2c(C(=O)O)n(C)c3ccccc23)CC1	0	-5	-13	28*	1	18
CCOc1ccc(S(=O)(=O)N2CCN(C(=O)c3cc(C4CC4)nn3-c3ccccc3)CC2)cc1	0	69*	66*	-7	-26	9
Cc1ccc(S(=O)(=O)N2CCCC2C(=O)n2nc(C)cc2C)cc1 (stereo not given)	0	-9	-5	-4	8	15
Cc1csc(NC(=O)CSc2ccc([N+](=O)[O-])cn2)n1	16*	-2	-3	-4	7	18
CC1(C)CC(NC(=O)c2ccccn2)CC(C)(C)N1O	0	-10	-8	-8	10	10
Cn1c(=O)c2c(nc(SCCN3CCCCC3)n2Cc2ccccc2)n(C)c1=O	0	39*	-8	-6	-17	9
CN(C)C(CNC(=O)c1cc(Br)ccc1Cl)c1ccco1 (stereo not given)	17*	9	8	-7	-5	-12
Cc1c(NC(=O)COc2cccc(Cl)c2Cl)c(=O)n(-c2ccccc2)n1C	3	-10	-7	-6	3	21
CC(=O)c1ccc(NC(=O)CSc2nc(=O)n3cccc(C)c3n2)cc1	0	-9	44*	-2	6	18
c1ccc2c(c1)[nH]c1c(N3CCC4(CC3)OCCO4)ncnc12	7	8	-13	2	-6	18
C[C@@]12C(=O)Nc3ccccc3C(=O)N1[C@H]1c3cc(Cl)ccc3OC[C@@H]1[C@@H]2c1ccccc1	0	33*	-12	-5	-28	-4
Cc1cc(Cl)ccc1NC(=S)NCc1ccc(Cl)cc1	8	2	21	2	-13	-3
Cc1ccc(Cl)cc1N1CCN(S(=O)(=O)c2ccc3c(c2)CC(=O)N3C)CC1	2	3	-5	-2	-4	-16
CCOC(=O)N1CCN(C(=O)c2ccc(S(=O)(=O)Nc3ccc(C)cc3)cc2)CC1	6	32*	-3	-2	-14	-2
N#CCC(=O)Nc1ccc(C(=O)NCc2ccccn2)cc1	0	11	-16	2	5	2
Cc1ccccc1NC(=O)C[n+]1cc(-c2ccccc2)n2c1CCC2	5	50*	16	-2	-17	-21
CN(Cc1ccccc1)S(=O)(=O)c1ccc(Cl)c(C(=O)O)c1	1	-5	-8	-2	5	17
CCN(CC)CCCN(Cc1cc2cc3c(cc2[nH]c1=O)OCO3)C(=S)NCCCOC	0	0	24*	-9	3	-22
